Measurements reported in PubChem BioAssay (NCI).
The panel holds about 79,000 compounds, 15% with a hit somewhere; the sample as a whole holds those more often. The source made the active and inactive calls. Rule as the data show it: active = growth inhibition above about 70%; inactive = the rest.

Assays:
[1] = NCI Yeast Anticancer Drug Screen. Data for the mec2-1 strain (AID 157); details: S. cerevisiae mec2-1 strain, active compounds read high
How it was run: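 Cells of the genetically defined mec2-1 yeast strain are incubated with test compound. Inhibition of growth is calculated against vehicle-treated controls.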

[2] = NCI Yeast Anticancer Drug Screen. Data for the rad14 strain (AID 159);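 also: 0% = growth of vehicle-treated control cultures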; details: S. cerevisiae rad14 strain growth inhibition, active compounds read high
How it was run: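 Inhibition of growth is reported for a repair-deficient yeast mutant following compound treatment, calculated relative to cultures that received vehicle.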

[3] = NCI Yeast Anticancer Drug Screen. Data for the sgs1 mgt1 strain (AID 161);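 also: 0% = growth of cultures given vehicle only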; details: S. cerevisiae sgs1 mgt1 strain, active compounds read high
How it was run: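 Test agents were incubated with a DNA-repair-mutant yeast strain. Growth was then read and compared against vehicle-treated controls.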

[4] = NCI Yeast Anticancer Drug Screen. Data for the CLN2oe strain (AID 163);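 also: 0% = growth of vehicle-only control cultures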; details: S. cerevisiae CLN2oe strain, active compounds read high
How it was run: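 Strain altered in cell-cycle control, incubated with compound; growth compared to solvent-treated controls.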

[5] = NCI Yeast Anticancer Drug Screen. Data for the cln2 rad14 strain (AID 165);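 also: 0% = growth equal to vehicle treated cultures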; details: S. cerevisiae cln2 rad14 strain, active compounds read high
How it was run: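 The screen exposed genetically defined yeast (cln2 rad14) to test compounds and scored growth inhibition relative to vehicle-treated controls.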

[6] = NCI Yeast Anticancer Drug Screen. Data for the bub3 strain (AID 167); details: S. cerevisiae bub3 mutant strain, active compounds read high
How it was run: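 Mutant yeast screening strain plus compound; vehicle-treated cultures serve as the 0% inhibition reference.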

[7] = NCI Yeast Anticancer Drug Screen. Data for the wt2 strain (AID 169); details: S. cerevisiae wt2 strain growth inhibition, active compounds read high
How it was run: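 Steps: yeast strain treated with compound; growth recorded; inhibition calculated relative to cultures given vehicle alone.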

[8] = NCI Yeast Anticancer Drug Screen. Data for the mlh1 strain (AID 171);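 also: 0% = growth of vehicle-treated control cultures of the same strain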; details: S. cerevisiae mlh1 strain growth inhibition, active compounds read high
How it was run: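 Yeast screen: mutant strain plus compound, growth scored against vehicle control wells.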

[9] = NCI Yeast Anticancer Drug Screen. Data for the mlh1 rad18 strain (AID 175); details: S. cerevisiae mlh1 rad18 strain growth inhibition, active compounds read high
How it was run: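 Compound-treated yeast growth, normalised to vehicle controls. Strain bears defined DNA repair mutations.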

[10] = NCI Yeast Anticancer Drug Screen. Data for the rad18 strain (AID 177); details: S. cerevisiae rad18 mutant growth inhibition, active compounds read high
How it was run: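 Inhibition values reflect reduced yeast growth compared with vehicle-treated controls, using a strain engineered with a DNA damage repair defect.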

[11] = NCI Yeast Anticancer Drug Screen. Data for the rad52 strain (AID 147);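 also: 0% = growth of vehicle-treated control cultures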; details: S. cerevisiae rad52 mutant growth inhibition, active compounds read high
How it was run: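 Genetically altered yeast (DNA damage repair defect) treated with compound; inhibition calculated relative to vehicle.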

[12] = NCI Yeast Anticancer Drug Screen. Data for the wt1 strain (AID 149);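 also: 0% = growth of vehicle-treated wt1 cultures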; details: S. cerevisiae wt1 strain (SPY 50644) growth inhibition, active compounds read high
How it was run: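 Each compound is tested on wt1 yeast and the loss of growth versus vehicle gives the inhibition value.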

[13] = NCI Yeast Anticancer Drug Screen. Data for the rad50EPP+ strain (AID 151);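 also: 0% = growth of vehicle-treated control cultures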; details: S. cerevisiae rad50 mutant strain, active compounds read high
How it was run: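 Strain rad50EPP+; compound exposure; % growth inhibition vs vehicle.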

[14] = NCI Yeast Anticancer Drug Screen. Data for the rad50 strain (AID 155);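 also: 0% = growth of vehicle-only cultures of the same strain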; details: S. cerevisiae rad50 strain growth inhibition, active compounds read high
How it was run: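 Vehicle-treated cultures provide the reference for the growth inhibition reported for compound-exposed, repair-deficient yeast.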

[15] = NCI Yeast Anticancer Drug Screen. Data for the sgs1 strain (AID 173);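 also: 0% = growth of vehicle-only control cultures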; details: S. cerevisiae sgs1 mutant, active compounds read high
How it was run: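 Inhibition of yeast growth served as the measure. The mutant strain was treated with each compound, and growth was normalised to cultures receiving vehicle alone.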

[16] = at 5.0 µM (retest, dose inferred, filed as 0.5)
[17] = at 50.0 µM (retest, dose inferred, filed as 5.0)

Measured: growth inhibition

CCC(=O)N(c1ccccc1)C(C)CN1CCC(O)(c2cccc(C(F)(F)F)c2)CC1 (centres undefined)
inactive: [1]; at 100.0 µM 57% | [2]; at 1.2 µM 6% | [2]; at 3.7 µM 18% | [2]; at 11.0 µM 48% | [2]; at 33.0 µM 68% | [3]; [16] -4% | [3]; [17] 41% | [3]; at 50.0 µM 68.2% | [4]; at 1.2 µM 2% | [4]; at 3.7 µM 1% | [4]; at 11.0 µM 13% | [4]; at 33.0 µM 41% | [5]; [16] 7% | [5]; [17] 43% | [5]; at 50.0 µM 18.6% | [6]; at 1.2 µM 1% | [6]; at 3.7 µM 3% | [6]; [16] 4% | [6]; at 11.0 µM 17% | [6]; at 33.0 µM 49% | [6]; [17] 51% | [6]; at 50.0 µM 65.2% | [7]; at 1.2 µM 0% | [7]; at 3.7 µM 5% | [7]; at 11.0 µM 16% | [7]; at 33.0 µM 44% | [8]; at 1.2 µM 2% | [8]; at 3.7 µM 6% | [8]; at 11.0 µM 17% | [8]; at 33.0 µM 44% | [9]; [16] -3% | [9]; [17] 37% | [9]; at 50.0 µM 38.9% | [10]; at 1.2 µM 3% | [10]; at 3.7 µM 9% | [10]; at 11.0 µM 25% | [10]; at 33.0 µM 31% | [10]; at 100.0 µM 69%
active: [2]; at 100.0 µM 97% | [4]; at 100.0 µM 73% | [6]; at 100.0 µM 89% | [7]; at 100.0 µM 96% | [8]; at 100.0 µM 91%

O=C(/C=C\c1ccc([N+](=O)[O-])o1)Nc1ccc(Cl)cc1
active: [11]; at 3.7 µM 96% | [11]; at 11.0 µM 98% | [11]; at 33.0 µM 98% | [11]; at 100.0 µM 97% | [12]; at 11.0 µM 97% | [12]; at 33.0 µM 98% | [12]; at 100.0 µM 98% | [13]; at 11.0 µM 83% | [13]; at 33.0 µM 91% | [13]; at 100.0 µM 84% | [14]; at 3.7 µM 82% | [14]; at 11.0 µM 97% | [14]; at 33.0 µM 97% | [14]; at 50.0 µM 90.1% | [14]; at 100.0 µM 96% | [1]; at 33.0 µM 91% | [1]; at 100.0 µM 95% | [2]; at 3.7 µM 70% | [2]; at 11.0 µM 91% | [2]; at 33.0 µM 94% | [2]; at 100.0 µM 96% | [3]; [17] 84% | [3]; at 50.0 µM 90% | [4]; at 11.0 µM 73% | [4]; at 33.0 µM 76% | [6]; at 11.0 µM 82% | [6]; at 33.0 µM 78% | [6]; at 100.0 µM 96% | [7]; at 3.7 µM 87% | [7]; at 11.0 µM 99% | [7]; at 33.0 µM 99% | [7]; at 100.0 µM 98% | [8]; at 11.0 µM 94% | [8]; at 33.0 µM 93% | [8]; at 100.0 µM 97% | [9]; [16] 88% | [9]; [17] 86% | [9]; at 50.0 µM 92.8% | [10]; at 1.2 µM 95% | [10]; at 3.7 µM 97% | [10]; at 11.0 µM 97% | [10]; at 33.0 µM 97% | [10]; at 100.0 µM 93%
inactive: [11]; at 1.2 µM 69% | [12]; at 1.2 µM 6% | [12]; at 3.7 µM 50% | [13]; at 1.2 µM 52% | [13]; at 3.7 µM 69% | [14]; at 1.2 µM 38% | [14]; [16] 24% | [14]; [17] 54% | [1]; at 1.2 µM 4% | [1]; at 3.7 µM 19% | [1]; [16] 23% | [1]; at 11.0 µM 63% | [1]; [17] 55% | [1]; at 50.0 µM 27.5% | [2]; at 1.2 µM 21% | [3]; [16] 63% | [4]; at 1.2 µM -4% | [4]; at 3.7 µM 30% | [4]; at 100.0 µM 61% | [5]; [16] 14% | [5]; [17] 31% | [5]; at 50.0 µM 35.1% | [6]; at 1.2 µM 0% | [6]; at 3.7 µM 24% | [6]; [16] 6% | [6]; [17] 42% | [6]; at 50.0 µM 10.4% | [7]; at 1.2 µM 28% | [8]; at 1.2 µM 1% | [8]; at 3.7 µM 46%

CC(=O)N1C(=O)/C(=C\C(=O)c2ccc(Cl)cc2)c2ccccc21
inactive: [11]; at 1.2 µM 8% | [11]; at 3.7 µM 34% | [11]; at 11.0 µM 59% | [12]; at 1.2 µM 5% | [12]; at 3.7 µM 7% | [12]; at 11.0 µM 31% | [13]; at 1.2 µM -2% | [13]; at 3.7 µM 12% | [13]; at 11.0 µM 22% | [13]; at 33.0 µM 47% | [14]; at 1.2 µM 11% | [14]; at 3.7 µM 0% | [14]; [16] 44% | [14]; at 11.0 µM 51% | [1]; at 1.2 µM -3% | [1]; at 3.7 µM -8% | [1]; [16] 45% | [1]; at 11.0 µM 17% | [2]; at 1.2 µM -16% | [2]; at 3.7 µM -10% | [2]; at 11.0 µM 8% | [3]; [16] 41% | [4]; at 1.2 µM -38% | [4]; at 3.7 µM -14% | [4]; at 11.0 µM 2% | [4]; at 33.0 µM 66% | [5]; [16] 14% | [6]; at 1.2 µM 2% | [6]; at 3.7 µM -23% | [6]; [16] 13% | [6]; at 11.0 µM -15% | [7]; at 1.2 µM 25% | [7]; at 3.7 µM 52% | [8]; at 1.2 µM -18% | [8]; at 3.7 µM 2% | [8]; at 11.0 µM 31% | [15]; at 1.2 µM -15% | [15]; at 3.7 µM 17% | [15]; at 11.0 µM 49% | [10]; at 1.2 µM 14% | [10]; at 3.7 µM 32% | [10]; at 11.0 µM 66%
active: [11]; at 33.0 µM 93% | [11]; at 100.0 µM 94% | [12]; at 33.0 µM 79% | [12]; at 100.0 µM 94% | [13]; at 100.0 µM 72% | [14]; at 33.0 µM 90% | [14]; [17] 96% | [14]; at 50.0 µM 76% | [14]; at 100.0 µM 92% | [1]; at 33.0 µM 81% | [1]; [17] 98% | [1]; at 50.0 µM 87.4% | [1]; at 100.0 µM 91% | [2]; at 33.0 µM 71% | [2]; at 100.0 µM 92% | [3]; [17] 96% | [3]; at 50.0 µM 86.3% | [4]; at 100.0 µM 90% | [5]; [17] 91% | [5]; at 50.0 µM 77.2% | [6]; at 33.0 µM 81% | [6]; [17] 96% | [6]; at 50.0 µM 85.8% | [6]; at 100.0 µM 92% | [7]; at 11.0 µM 93% | [7]; at 33.0 µM 97% | [7]; at 100.0 µM 93% | [8]; at 33.0 µM 78% | [8]; at 100.0 µM 92% | [15]; at 33.0 µM 87% | [15]; at 100.0 µM 92% | [9]; [16] 80% | [9]; [17] 97% | [9]; at 50.0 µM 80.7% | [10]; at 33.0 µM 92% | [10]; at 100.0 µM 92%
